Laboratory results published in PubChem BioAssay AID2288 (National Center for Advancing Translational Sciences (NCATS), 2010).
In all, about 340,000 compounds went through this assay and fewer than 10 were called active. Inconclusive results (about 2%) are left out. The call rests on the fitted dose curve; in most records, active means well fitted curve in the direction sought with a large enough effect; inconclusive means small, poorly fitted or top-dose-only effect, or another doubt; inactive means no such curve, though single readings can be large or run the other way. Only a sample is shown.

assay: qHTS Assay for Modulators of miRNAs and/orActivators of miR-21; conditions: HeLa miR-21 FLuc reporter, luciferase, 48 h; series mostly up to 38.3 µM;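 further: miR-21 action dims this reporter so a rising signal means less miR-21 action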
Text: MLSCN Grant: 1 R21 NS059478-01 Assay Provider: Qihong Huang, The Wistar Institute NCGC Assay Overview: MicroRNAs (miRNAs) are endogenously encoded small (~20-25 nucleotides), nonprotein-coding RNAs that are involved in post-transcriptional repression of target messenger RNAs (mRNAs) (Le and Hannon, 2004). Estimated to be involved in the regulation of 30% of all protein-coding mRNAs (Filipowicz et al., 2008), miRNAs play a significant role in many biological processes including cellular differentiation and tissue development (Ghildiyal and Zamore, 2009).
NCGC Assay Protocol Summary: Reagents: HeLa cells stably expressing firefly luciferase (FLuc) under the control of a CMV promoter (upstream) and a miR-21 binding sequence directly downstream of the gene. These cells endogenously express miR-21. Control compounds used were compound C3 (provided by collaborator), N6-phenyladenosine (MP Biomedicals, 0215379625), and DMSO. Assay Summary: 6uL of HeLa miR-21-FLuc cells in assay buffer (DMEM, Invitrogen #21063-029; 10% FBS, HyClone #SH30071.03) were dispensed at 2000cells/well (3.3 x 10^5 cells/mL) into Greiner solid-white TC-treated 1536-well plates using a Multidrop Combi (Thermo Fisher Scientific). Plates were incubated for one hour at 37 degree Celsius, 95% humidity, 5% CO2. These assay plates were then treated with 23nL of compound or DMSO using a Kalypsys pin tool, which allows for delivery of a 24-point titration of each compound to the assay plate, with a final compound concentration ranging from approximately 40uM to 5pM. Assay plates were then incubated for 48 hours. After incubation, plates were allowed to come to RT for one hour prior to delivery of 3uL of 3X luciferase detection reagent. After a 15 minute incubation to allow for cell lysis, luciferase activity was measured using a ViewLux CCD imager (PerkinElmer), with an average exposure time of 2-12 seconds. Keywords: NIH Roadmap, MLPCN, MLSMR, qHTS, miR-21, microRNA, firefly luciferase, FLuc.

outcome, inactive:
CCCN1CCN(CCCNC(=O)c2cnn(-c3ccc(C)cc3)c2-n2cccc2)CC1, CCCCN(CC)C(=O)c1c[nH]c2ccc(S(=O)(=O)Nc3cccc(OC)c3)cc2c1=O, Cc1c(-c2nc(-c3ccc4c(c3)OCO4)no2)nnn1-c1ccc(Br)cc1F, O=C(NCc1cccnc1)C(=O)NCC(c1cccnc1)N1CCN(c2ccccc2)CC1 (stereo not given), Cc1ccccc1C(=O)NCc1nc(-c2ccc(Cl)cc2)no1, CCOc1ccc(NC(=O)Cn2c(=O)n(CCCC(=O)NCc3ccc4c(c3)OCO4)c(=O)c3ccccc32)cc1, CCOc1ccc(Nc2oc(/C=C/c3ccc(F)cc3)nc2C#N)cc1, CCOc1ccc(OCC)c(NC(=O)c2cc(C)nc3c2c(C)nn3-c2cccc(Cl)c2C)c1, COC(=O)c1ccc(NC(=O)CCc2c(C)nc3c(c(C)nn3-c3ccc(C)cc3)c2C)cc1, COc1cc(Cl)c(NC(=O)CC(C)S(=O)(=O)c2cc3c(cc2C)NC(=O)CO3)c(OC)c1 (stereo not given), Cc1ccc(CN2CCc3nc(N4CCN(C)CC4)ncc3C2)cc1, CCOC(=O)c1ccc2c(c1)N(Cc1cccc(OC)c1)C(=O)c1ccccc1S2(=O)=O, COc1ccc(Cc2nc3ccc(C(=O)NCc4ccccc4C)cc3o2)cc1, CCOC(=O)c1c(C)[nH]c(CCC(=O)NCCCN2CCN(c3cccc(Cl)c3)CC2)c1C, Cc1ccc(SCC(=O)Nc2ccc3oc(-c4ccccc4F)nc3c2)cc1, CN(C(=O)CSc1nc2ccccc2n1Cc1ccccc1C#N)c1ccccc1, CCc1nnc(SCc2nc(-c3cccc(C)c3)oc2C)c2cc3sc(C)cc3n12, COc1ccccc1N1CCN(c2ncnc3onc(-c4ccc(F)cc4)c23)CC1, CC(C)Oc1ccc(CNC(=O)C2CCN(c3nc4ccccc4n(C)c3=O)CC2)cc1, CC(C)c1ccc(NS(=O)(=O)c2ccc3[nH]cc(C(=O)NC4CCCC4)c(=O)c3c2)cc1, Cc1ccc(-n2nc(C)c3c(C)cc(=O)n(CC(=O)Nc4ccc(C(C)C)cc4)c32)cc1, O=C(NCCCO)c1nn(-c2ccc(Cl)cc2)nc1CO, COc1ccccc1CNC(=O)CCCn1c(=O)c2ccccc2n(CC(=O)Nc2ccc(C)cc2Cl)c1=O, COc1cccc(-n2c(=O)c3c(C)c(C(=O)N(C)C)sc3n(Cc3cccc(C)c3)c2=O)c1, CCOc1cccc2sc(N3CCN(C(=O)C4CC4)CC3)nc12, CCc1nn(CC(=O)N2CCN(c3ccc(Cl)cc3)CC2)c(=O)c2cc3occc3n12, CSc1ncc(C(=O)NCc2ccccc2Cl)c(C(F)(F)F)n1, COc1ccc(CC(=O)Nc2nnc3n2CCS3)cc1OC, Cc1ccc(-c2nn(CCC(=O)Nc3ccc(Cl)c(Cl)c3)c(=O)c3ccccc23)cc1, CCC(=O)Nc1ccccc1-c1nc2ccccc2n(CC(=O)Nc2ccc(C)c(C)c2)c1=O, CCN1CCc2nc3sc(C(=O)Nc4ccccc4OC(F)(F)F)c(N)c3cc2C1, CCOC(=O)c1cc(NC(=O)c2ccc(F)cc2)c(=O)n2c1oc1ccccc12, CCOc1ccc(N(CC)S(=O)(=O)N2CCCC(C(=O)NCc3ccc(SC)cc3)C2)cc1 (stereo not given), COc1ccc(CNC(=O)CSc2n[nH]c(-c3ccc(F)cc3)n2)cc1, COc1ccc(CN2C(=O)C(NC(=O)c3cccc(C)c3)(C(F)(F)F)N=C2c2ccccc2)cc1 (stereo not given), Cc1c(Cl)cccc1NC(=O)C(=O)NCCc1csc2nc(-c3ccccc3F)nn12, COCCNC(=O)CSc1c(C)cnc2c1c(=O)n(C)c(=O)n2C, O=C(c1ccccc1F)N1CCC(c2nc3c(nnn3Cc3cccc(F)c3)c(=O)[nH]2)CC1, COc1ccc(OC)c(NC(=O)CSC2=Nc3ccccc3C3=NC(CC(=O)NCc4ccc(F)cc4)C(=O)N23)c1 (stereo not given), COc1ccccc1-c1nnc(SCC(N)=O)o1, COc1cc(NS(=O)(=O)c2ccc3c(c2)OCC(C(=O)N2CCCC2)O3)cc(OC)c1 (stereo not given), Cc1ccc(C)c(NC(=O)CSC2=Nc3ccccc3N=C(c3ccc(F)cc3)C2)c1, Cc1cc(C)cc(NC(=O)Cc2csc(C)n2)c1, CCc1nccn1S(=O)(=O)c1cc(Br)ccc1Br, CC(=O)Nc1ccc(NC(=O)CSc2nnc3c4cc(Br)ccc4n(C)c3n2)cc1, Cc1ccc(C)c(CNC(=O)c2cc3ccccn3n2)c1, Cc1ccc(C)c(Cn2c(C)c(CNCc3ccc(F)cc3)c(C(=O)O)c2C)c1, CCOC(=O)c1ccc(NC(=O)CSc2nc3c([nH]c4ccccc43)c(=O)n2C)cc1, CCc1ccc(-n2nnc(-c3nc(-c4ccccc4)no3)c2C)cc1, O=C(NCCCN1CCN(c2cccc(Cl)c2)CC1)c1nnc(Cc2ccc(F)cc2Cl)o1, CCNC(=O)CC1C(=O)N(c2ccc(F)cc2)C(=O)N1Cc1ccc(C)cc1 (stereo not given), CCOC(=O)c1[nH]c(C)c(CCC(=O)NCc2ccccc2C)c1C, COc1ccc(NC(=O)COCc2cc(-c3ccco3)on2)cc1, O=C(CCSCc1cccc(F)c1)NCc1ccccc1, CN(Cc1ccccc1)c1ccc(-c2nc(-c3ccccc3)no2)cc1[N+](=O)[O-], Cc1ccc(C(=O)Nc2cc3c(cc2N2CCCC2)n(C)c(=O)c(=O)n3C)cc1, CCCOC(=O)c1c(NC(=O)c2cc3nc(-c4ccc(OC)cc4)cc(C(F)(F)F)n3n2)sc2c1CCCC2, Cc1ccc(-c2nc(CS(=O)(=O)CC(=O)NCc3ccccc3Cl)c(C)o2)cc1, Cc1nn(C(C)C(=O)NCCc2ccccc2)c(=O)c2c1sc1ccccc12 (stereo not given), CCN(C(=O)Cn1cc(S(=O)(=O)N2CCN(c3ccccc3F)CC2)c2ccccc2c1=O)c1ccc(C)c(C)c1, CCOC(=O)c1cccc(NC(=O)c2cc(S(=O)(=O)N3CCCC(C)C3)cn2C)c1 (stereo not given), COc1ccc(-c2[nH]c3c(c2-c2c(-n4cccc4)n(C)c(=O)n(C)c2=O)c(=O)n(C)c(=O)n3C)cc1, O=c1c2cccnc2n(Cc2cccc(F)c2)c(=O)n1Cc1ccccc1Cl, Cc1ccc(-c2nc(Cn3c(=O)cc(-c4ccccc4)c4c(C)nn(C)c43)c(C)o2)cc1, COC(=O)c1c(NC(=O)C(C)Oc2ccc(Cl)c(C)c2)sc(C)c1C (stereo not given), Cc1cccc(Cn2c(SCc3ccc(C(=O)N4CCC(C)CC4)cc3)nc3ccncc32)c1, CCc1cnc2c(c1SCC(=O)c1ccccc1)c(=O)n(C)c(=O)n2C, CC(C)c1ccc(NC(=O)c2ccc(Cn3nc(N4CCN(c5ccccc5)CC4)ccc3=O)o2)cc1, Cc1ccc(-c2nnc3c4ccccc4c(C)nn23)cc1NC(=O)c1cccc(Br)c1, CC(=O)c1ccc(NC(c2ccc(F)cc2)c2nnc(-c3ccccc3)o2)cc1 (stereo not given), CCN(C(=O)Cn1cnc2sc(C)c(S(=O)(=O)N3CCN(c4ncccn4)CC3)c2c1=O)c1ccccc1F, Cc1cccc(N2CCN(C3=C(c4ccccc4)C(=O)c4ccccc43)CC2)c1C, COc1cccc(NC(=O)c2csnn2)c1, N#C/C(=C\c1cccc(F)c1)c1nc(-c2cc3c(ccc4ccccc43)oc2=O)cs1, CC(=O)c1ccc(NC(=O)C2CCN(S(=O)(=O)c3c(C)noc3/C=C/c3ccc(C)cc3)CC2)cc1, CCOc1ccccc1C(=O)NC1(C(F)(F)F)C(=O)Nc2c1c(=O)[nH]c(=O)n2-c1ccc(F)cc1 (stereo not given), O=C1CN(C(=O)Nc2ccccc2C(F)(F)F)C(c2ccccc2)c2c(sc3c2CCCC3)N1 (stereo not given), O=C1OC(C(=O)Nc2cccc(Br)c2)Cc2ccccc21 (stereo not given), O=C(CCOc1ccccc1)N(Cc1cccnc1)c1nc2ccc(Cl)cc2s1, CC(C)(C)NC(=O)CSc1nc(-c2ccc(F)cc2)cc(C(F)(F)F)n1, O=C(CSc1nc2nccnc2c(=O)n1CCc1c[nH]c2ccccc12)Nc1ccccc1F, Cn1c(SCC(=O)N2CCCc3ccccc32)ncc(C(=O)Nc2ccc(F)cc2)c1=O, Cc1ccc(Cl)cc1N(C)C(=O)Cn1nc(Cc2cccnc2)c2ccccc2c1=O, COc1ccc(SCc2cc(=O)c3ccc(C)c(C)c3[nH]2)cc1, Cc1cccc(OCCSc2nc3ccccc3n2CC(=O)N2CCCCC2)c1C, COc1ccc(NC(=O)C(c2ccccc2)N2Cc3ccccc3C2=O)cc1 (stereo not given), CCCN1CN=C(NS(=O)(=O)c2ccc(NC(C)=O)cc2)NC1, COc1ccc(-c2nn3c(=O)cc(CN4CCN(C(=O)c5ccc(OC)c(OC)c5)CC4)nc3s2)cc1, CCOC(=O)c1c(C)[nH]c(C)c1S(=O)(=O)N(C)CC(=O)N1CCN(c2ccccc2)CC1, COc1ccc2c(c1)c(=O)c(C(=O)c1ccccc1)cn2CC(=O)Nc1ccc2c(c1)OCCO2, Cc1ccc(CNS(=O)(=O)c2ccc(C(=O)N(C)C)s2)cc1, COc1ccc(-c2c3c(=O)n(C)c(=O)n(C)c3c3c(C)nc4ccccc4n23)cc1, Cc1ccc(CN(C(=O)COc2ccc(Cl)cc2C)C2CCS(=O)(=O)C2)o1 (stereo not given), Cc1ccc(NC(=O)c2ccc3[nH]c(C)cc(=O)c3c2)c(C)c1, Cc1ccccc1CCNC(=O)C1CCN(c2nc3ccccc3nc2C(F)(F)F)CC1, COC(=O)c1ccc(NC(=O)CCc2c(C)nn(-c3ccc(N4CCCC4)nn3)c2C)cc1, Cc1cc(C)cc(NC(=O)c2cnc3sc(N4CCCC4)nn3c2=O)c1, O=C(Cn1cnc2c(oc3ccccc32)c1=O)Nc1ccc(OC(F)(F)F)cc1, COc1ccccc1C(=O)OCc1cc(=O)n2nc(-c3cccs3)sc2n1, Cc1ccc(-c2nnc(SCc3ccccc3C)o2)cc1, CCN(CC)C(=O)CSc1nc2ccsc2c(=O)n1Cc1ccccc1Cl, COc1ccc(CCNCc2c(C(=O)O)c(C)n(Cc3cccc(C)c3)c2C)cc1OC, COc1ccc(-n2c(=O)c3c(c4cc(OC)ccc4n3C)n(Cc3cccc(C)c3)c2=O)cc1, COc1ccc(OC)c(CCNC(=O)CCCn2c(=O)c3cccn3c3cccnc32)c1, Cc1nn2c(=O)cc(COC(=O)c3cccc(NC(=O)COc4ccccc4Cl)c3)nc2s1
